Data reported in PubChem BioAssay (NCI).
Several values for one entry are separate records, joined by “and”; a condition that tells them apart may be missing. Equal values may be shown once. This is part of a sample that, as a whole, favours compounds with a hit. Of some 83,000 tested, about 20% had one in any assay.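 For each line, cells grew in 96-well plates with the test compound present at a single concentration for 48 hours.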 Activity calls are given as the source filed them. How the source made its calls: active means growth percent below 10; inactive means the rest.

Columns and labels:
Assay in all cases: NCI-60 one-dose screen, 48 h (100 = growth as untreated, 0 = no growth, -100 = all killed)
Settings in all cases: 10 µM unless noted
SR leukemia = test system: SR leukemia
RPMI-8226 leukemia = test system: RPMI-8226 leukemia
OVCAR-8 ovarian = test system: OVCAR-8 ovarian
OVCAR-4 ovarian = test system: OVCAR-4 ovarian
SK-OV-3 ovarian = test system: SK-OV-3 ovarian
IGROV1 ovarian = test system: IGROV1 ovarian
OVCAR-3 ovarian = test system: OVCAR-3 ovarian
HS 578T breast = test system: HS 578T breast
NCI/ADR-RES ovarian = test system: NCI/ADR-RES ovarian
OVCAR-5 ovarian = test system: OVCAR-5 ovarian

| SMILES | growth (SR leukemia) | growth (RPMI-8226 leukemia) | growth (OVCAR-8 ovarian) | growth (OVCAR-4 ovarian) | growth (SK-OV-3 ovarian) | growth (IGROV1 ovarian) | growth (OVCAR-3 ovarian) | growth (HS 578T breast) | growth (NCI/ADR-RES ovarian) | growth (OVCAR-5 ovarian) |
| --- | --- | --- | --- | --- | --- | --- | --- | --- | --- | --- |
| CN1CNC(=O)NC1 | 106% (inactive) and 79.6% (inactive) | 113% (inactive) and 104% (inactive) | 106% (inactive) and 98.6% (inactive) | 119% (inactive) and 112% (inactive) | 112% (inactive) and 105% (inactive) | 137% (inactive) and 97.8% (inactive) | 112% (inactive) and 107% (inactive) | 109% (inactive) and 96.5% (inactive) | 109% (inactive) and 103% (inactive) | – |
| CC[C@H](CC[C@@H](C)[C@H]1CC[C@H]2[C@@H]3CC=C4C[C@@H](O)CC[C@]4(C)[C@H]3CC[C@]12C)C(C)C | 109% (inactive) and 101% (inactive) | 114% (inactive) | 98.9% (inactive) and 105% (inactive) | 97.6% (inactive) and 114% (inactive) | 94.8% (inactive) and 104% (inactive) | 111% (inactive) | 112% (inactive) and 108% (inactive) | 96.5% (inactive) and 103% (inactive) | -46.1% (active) and 101% (inactive) | 45.2% (inactive) and 103% (inactive) |
| Cc1cc2ccccc2cn1 | 109% (inactive) | 100% (inactive) and 114% (inactive) | 102% (inactive) | 108% (inactive) and 90.4% (inactive) | 108% (inactive) and 103% (inactive) | 144% (inactive) | 112% (inactive) and 111% (inactive) | 113% (inactive) and 144% (inactive) | 103% (inactive) and 118% (inactive) | – |
| Cc1ccc(S(=O)(=O)c2ccccc2)cc1 | 34.7% (inactive) | 49% (inactive) | 55.1% (inactive) | 71.1% (inactive) | 29.5% (inactive) | 45.4% (inactive) | -38.9% (active) | 35.2% (inactive) | 21.1% (inactive) | 80.1% (inactive) |
| O=C1C=C(Nc2ccccc2)c2ccccc2C1=O | 84.5% (inactive) | 52.7% (inactive) and 87.3% (inactive) | 31.7% (inactive) and 94.3% (inactive) | 44.4% (inactive) and 82.5% (inactive) | 108% (inactive) and 90.9% (inactive) | 65.5% (inactive) and 85.3% (inactive) | 6.63% (active) and 35.4% (inactive) | 94.8% (inactive) and 88.6% (inactive) | 25.1% (inactive) and 91.4% (inactive) | 90.2% (inactive) and 109% (inactive) |
| CC(C)NCC(O)c1ccc(O)c(O)c1 (stereo unspecified) | 87.9% (inactive) and 95.3% (inactive) | 96.6% (inactive) and 99.6% (inactive) | 94.8% (inactive) and 131% (inactive) and 91.7% (inactive) | 107% (inactive) and 110% (inactive) and 97.1% (inactive) | 95.5% (inactive) and 94.9% (inactive) and 102% (inactive) | 96.4% (inactive) and 101% (inactive) | 113% (inactive) and 102% (inactive) and 108% (inactive) | 112% (inactive) and 96.6% (inactive) and 109% (inactive) | 96.3% (inactive) and 102% (inactive) and 93.8% (inactive) | 89.2% (inactive) and 92.6% (inactive) and 86.9% (inactive) |
| CN(C)c1ccc(/C=C\C(=O)c2ccccc2)cc1 | 3.11% (active) and 59.4% (inactive) and 24.9% (inactive) | 72.7% (inactive) and 76.8% (inactive) and 69.6% (inactive) | 102% (inactive) and 93.9% (inactive) and 92.6% (inactive) | 105% (inactive) and 109% (inactive) and 104% (inactive) | 92.3% (inactive) and 104% (inactive) | 80.5% (inactive) and 91.3% (inactive) and 80.3% (inactive) | 81.4% (inactive) and 76.2% (inactive) and 78.5% (inactive) | 104% (inactive) and 99.6% (inactive) and 103% (inactive) | 88.2% (inactive) and 85.5% (inactive) and 93.1% (inactive) | 106% (inactive) and 110% (inactive) and 99% (inactive) |
| O=C1OC(C(O)C(O)CO)C(O)=C1O (stereo unspecified) | 103% (inactive) and 107% (inactive) | 98.1% (inactive) and 105% (inactive) | 102% (inactive) and 105% (inactive) | 106% (inactive) and 112% (inactive) | 114% (inactive) and 92.9% (inactive) | 111% (inactive) | 115% (inactive) and 109% (inactive) | 120% (inactive) and 119% (inactive) | 95% (inactive) and 102% (inactive) | 94.6% (inactive) and 96.4% (inactive) |
| N#CC(C#N)N=Nc1cc(Cl)ccc1Cl | 106% (inactive) | 95.2% (inactive) | 90% (inactive) | 98.9% (inactive) | 99.2% (inactive) | – | 106% (inactive) | 116% (inactive) | 112% (inactive) | 97.4% (inactive) |
| COc1ccc(C(=O)CC(c2ccccc2)C(C#N)c2ccccc2)cc1 (stereo unspecified) | 73.8% (inactive) | 72.6% (inactive) | 86% (inactive) | 88.8% (inactive) | 102% (inactive) | 102% (inactive) | 82.4% (inactive) | 86.4% (inactive) | 84.2% (inactive) | – |
| Nc1ccc2c(O)cc(S(=O)(=O)O)cc2c1 | 86.3% (inactive) | 85% (inactive) | 105% (inactive) and 97.8% (inactive) | 93.5% (inactive) | 96.1% (inactive) and 96.6% (inactive) | 130% (inactive) and 86.1% (inactive) | 126% (inactive) and 105% (inactive) | 96.3% (inactive) | 105% (inactive) | 103% (inactive) |
